Records with an inconclusive call do not appear. Active and inactive are the calls of the source. Calls follow the shape of the dose curve; as a rule, active = well fitted cell-killing curve with a large enough effect; inconclusive = small, poorly fitted or top-dose-only effect, or effect the other way; inactive = flat fitted curve, though single readings scatter. Where a SMILES comes first, the peptide text is derived from it. [ ]: non-standard residue; d: D form. 2Abz = Nc1ccccc1C(=O)O
Assays:
Test in all cases: Primary qHTS to identify gynecologic anti-cancer compounds using libraries of approved drugs and bioactive compounds (AID 1345084); also: nearly all actives have a fitted effect of over 55% in size
Details in all cases: Gynecologic cancer cell panel viability, ATPlite luminescence, 48 h; series mostly up to 57.5 µM
SKOV3 = tested on: SKOV3
Procedure, shortened: (§1)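 ATP-based viability (ATPlite), 1,000 cells/well, 16 h pre-incubation, 48 h compound at 37 C, 5% CO2, 15 min RT before read.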

Tov-21-G = tested on: Tov-21-G
Procedure, shortened: as §1

Tov112D = tested on: Tov112D
Procedure, shortened: as §1
% is scaled to controls: 0 for no effect and ±100 for the full control effect.

CC(=O)O[C@@H]1[C@H](O[C@@H]2O[C@H](CO)[C@@H](O)[C@H](O)[C@H]2O)[C@@H](O[C@@H]2O[C@@H](C)[C@H](O)[C@@H](O[C@@H]3O[C@H](CO)[C@@H](O)[C@H](O)[C@H]3O)[C@H]2O)[C@H](OC(=O)C23CCC4(C)C(=CCC5C6(C)CC(O)C(O[C@@H]7O[C@H](C(=O)O)[C@@H](O)[C@H](O)[C@H]7O)C(C)(C(=O)O)C6CCC54C)C2CC(C)(C)CC3O)O[C@@H]1C (stereo partly specified)
inactive: activity change, negative = cytotoxicity (SKOV3) 2.37% [at 6.55 µM] | activity change, negative = cytotoxicity (Tov-21-G) 4.93% [at 6.55 µM] | activity change, negative = cytotoxicity (Tov112D) 4.44% [at 6.55 µM]

COc1c2c(c(C)c3c1C(=O)OC3)OC1(C)CC(O)C3(O)C(C)(C)OC(=O)CCC3(C)C1C2 (stereo unspecified)
inactive: Potency (SKOV3) | Potency (Tov-21-G) | Potency (Tov112D)

O=C(NCC(=O)N1CC[C@H](NC2CCC(O)(c3ccc(-c4ncccn4)cn3)CC2)C1)c1cccc(C(F)(F)F)c1 (stereo partly specified)
inactive: Potency (SKOV3) | Potency (Tov-21-G) | Potency (Tov112D)

CCC1CC2C(C)=CC3CCCCC3C2(C)C2(OC(=O)C(C)(O)OC2=O)O1 (stereo unspecified)
inactive: Potency (SKOV3) | Potency (Tov-21-G) | Potency (Tov112D)

C=CC(C)(O)CC/C=C(\C)C(=O)OCC1OC(OC2CCC3(C)C(CCC4(C)C3CC=C3C5CC(C)(C)C(O)CC5(C(=O)O)CCC34C)C2(C)C)C(O)C(OC2OC(CO)C(O)C(OC3OC(CO)C(O)C(OC4OC(COC5OC(CO)C(O)C(O)C5O)C(O)C(O)C4O)C3O)C2O)C1O (stereo unspecified)
inactive: activity change, negative = cytotoxicity (SKOV3) 0.954% [at 6.55 µM] | activity change, negative = cytotoxicity (Tov-21-G) 2.74% [at 6.55 µM] | activity change, negative = cytotoxicity (Tov112D) -3.38% [at 6.55 µM]

CCC(C)/C=C(C)/C=C/C1=CC2=C(Cl)C(=O)C(C)(OC(C)=O)C(=O)C2=CN1C1CCCCN(C(CCC(N)=O)C(=O)O)C1=O (stereo unspecified)
inactive: Potency (SKOV3) | Potency (Tov-21-G) | Potency (Tov112D)

C[C@@H]1O[C@@H](O[C@H]2[C@H](O[C@H]3[C@H](O[C@H]4CC[C@@]5(C)C(CC[C@]6(C)C5CC=C5[C@@H]7CC(C)(C(=O)O)C[C@@H](O)[C@]7(C)CC[C@]56C)[C@@]4(C)CO)O[C@H](C(=O)O)[C@@H](O)[C@@H]3O)O[C@H](CO)[C@H](O)[C@@H]2O)[C@H](O)[C@H](O)[C@H]1O (stereo partly specified)
inactive: activity change, negative = cytotoxicity (SKOV3) 5.26% [at 11.6 µM] | activity change, negative = cytotoxicity (Tov-21-G) 6.81% [at 11.6 µM] | activity change, negative = cytotoxicity (Tov112D) 9.62% [at 11.6 µM]

CCC(C)C1NC(=O)C2CCCN2C(=O)C(C(C)C)NC(=O)c2ccccc2NC(=O)C(Cc2ccc(O)cc2)NC(=O)C(C)NC(=O)C(C(C)O)NC1=O (stereo unspecified) (cyclo([2Abz]VPITAY); configuration not given here)
inactive: Potency (SKOV3) | Potency (Tov-21-G) | Potency (Tov112D)

C=CC(C)(O)CC/C=C(/C)C(=O)OC1C(OC2OCC(OC3OC(CO)C(O)C(O)C3O)C(OC3OCC(O)C(OC4OC(C)C(O)C(O)C4O)C3O)C2O)COC(OC(=O)C23CCC(C)(C)CC2C2=CCC4C5(C)CCC(OC6OC(CO)C(OC7OC(CO)C(O)C(OC8OCC(O)C(O)C8O)C7O)C(O)C6O)C(C)(C)C5CCC4(C)C2(C)CC3O)C1O (stereo unspecified)
inactive: activity change, negative = cytotoxicity (SKOV3) 24.3% [at 6.55 µM] | activity change, negative = cytotoxicity (Tov-21-G) 1.46% [at 6.55 µM] | activity change, negative = cytotoxicity (Tov112D) 0.487% [at 6.55 µM]

CC1CCC2(C)C(CC(O)C(O)C23CO3)C1(C)CCC1=CC(O)OC1=O (stereo unspecified)
inactive: Potency (SKOV3) | Potency (Tov-21-G) | Potency (Tov112D)

CC1CCC(=O)CC(O)C(O)CC(=O)O1 (stereo unspecified)
inactive: Potency (SKOV3) | Potency (Tov-21-G) | Potency (Tov112D)

O=C(/C=C/c1ccc(O)c(O)c1)OCc1ccccc1O[C@@H]1O[C@H](CO)[C@@H](O)[C@H](O)[C@H]1O
inactive: Potency (SKOV3) | Potency (Tov-21-G) | Potency (Tov112D)

COc1c(C)c2c(c(O)c1C/C=C(\C)CC/C=C(\C)CCC(=O)O)C(=O)OC2
inactive: Potency (SKOV3) | Potency (Tov-21-G) | Potency (Tov112D)

C[C@@H]1O[C@@H](O[C@H]2[C@H](O[C@H]3[C@H](O[C@H]4CC[C@@]5(C=O)C(CC[C@]6(C)C5CC=C5C7CC(C)(C)C[C@@H](O)[C@]7(C)CC[C@]56C)C4(C)C)O[C@H](C(=O)O)[C@@H](O)[C@@H]3O)OC[C@@H](O)[C@@H]2O)[C@H](O)[C@H](O)[C@H]1O (stereo partly specified)
inactive: activity change, negative = cytotoxicity (SKOV3) 13.5% [at 11.6 µM] | activity change, negative = cytotoxicity (Tov-21-G) 8.97% [at 11.6 µM] | activity change, negative = cytotoxicity (Tov112D) 15.2% [at 11.6 µM]

CC(/C=C/C1(O)C2(C)COC1(C)CC(=O)C2)O[C@@H]1O[C@H](CO)[C@@H](O)[C@H](O)[C@H]1O (stereo partly specified)
inactive: Potency (SKOV3) | Potency (Tov-21-G) | Potency (Tov112D)

C=C1[C@@H]2CC[C@@]3(C)[C@H](c4ccoc4)OC(=O)C[C@]13O[C@H]1CC(=O)C(C)(C)[C@H](CC(=O)OC)[C@]12C
inactive: Potency (SKOV3) | Potency (Tov-21-G) | Potency (Tov112D)

Cc1nn(C)c(COc2ccc(N3CCN(S(=O)(=O)N(C)C)CC3)cc2)c1-c1cccc2c(CCCOc3cccc4ccccc34)c(C(=O)O)n(CCN3CCOCC3)c12
inactive: Potency (SKOV3) | Potency (Tov-21-G) | Potency (Tov112D)

C=C1[C@@H]2[C@H]3OC(=O)C(=C)[C@@H]3CC[C@@](C)(O)[C@@H]2C[C@@H]1O[C@@H]1O[C@H](CO)[C@@H](O)[C@H](O)[C@H]1O
inactive: Potency (SKOV3) | Potency (Tov-21-G) | Potency (Tov112D)

CCS(=O)(=O)N1CCC([C@@H](C)n2c(C)c(C(=O)NCc3c(OC)cc(C)[nH]c3=O)c3ccccc32)CC1
inactive: Potency (SKOV3) | Potency (Tov-21-G) | Potency (Tov112D)

CCCCCCc1cccc(NC(=O)[C@H](N)CCP(=O)(O)O)c1
inactive: activity change, negative = cytotoxicity (SKOV3) -0.133% [at 11.6 µM] | activity change, negative = cytotoxicity (Tov-21-G) -2.84% [at 11.6 µM] | activity change, negative = cytotoxicity (Tov112D) 3.09% [at 11.6 µM]

CC(=O)OC[C@@]12[C@H](O)C[C@@H](C)[C@]3(C[C@@H](c4ccoc4)OC3=O)[C@H]1C[C@H](O)C[C@]21CO1
inactive: Potency (SKOV3) | Potency (Tov-21-G) | Potency (Tov112D)

CC(=O)N1CCN(NC(=O)c2ccc(F)cc2)CC1
inactive: Potency (SKOV3) | Potency (Tov-21-G) | Potency (Tov112D)

COC(=O)CC[C@@H](C)[C@H]1CC[C@H]2[C@@H]3CC(=O)[C@H]4C[C@H](OC(C)=O)CC[C@]4(C)[C@H]3CC[C@]12C
inactive: Potency (SKOV3) | Potency (Tov-21-G) | Potency (Tov112D)

C[C@H](NCc1ccc(OCc2ccccc2F)cc1)C(N)=O
inactive: Potency (SKOV3) | Potency (Tov-21-G) | Potency (Tov112D)

C=CC(C)(O)CC/C=C(\C)C(=O)OC1CC2(C(=O)O)CCC3(C)C(=CCC4C5(C)CCC(OC6OC(COC7OCC(O)C(O)C7O)C(O)C(OC7OCC(O)C(O)C7O)C6OC6OC(CO)C(O)C(O)C6OC6OCC(O)C(O)C6O)C(C)(C)C5CCC43C)C2CC1(C)C (stereo unspecified)
inactive: activity change, negative = cytotoxicity (SKOV3) -0.175% [at 6.55 µM] | activity change, negative = cytotoxicity (Tov-21-G) 1.97% [at 6.55 µM] | activity change, negative = cytotoxicity (Tov112D) 4.31% [at 6.55 µM]

COC(=O)[C@H](OC(C)=O)[C@H]1C(C)(C)C(=O)[C@H]2CC3=C4CC(=O)O[C@@H](c5ccoc5)[C@]4(C)CCC3[C@@]1(C)C2=O (stereo partly specified)
inactive: Potency (SKOV3) | Potency (Tov-21-G) | Potency (Tov112D)

N#Cc1ccc2[nH]c(O)c(-c3ccc(CN4CCOCC4)cn3)c2c1
inactive: Potency (SKOV3) | Potency (Tov-21-G) | Potency (Tov112D)

Clc1ccc2c(c1)C1=NCCN1c1c(-c3noc(C4CC4)n3)ncn1-2
inactive: Potency (SKOV3) | Potency (Tov-21-G) | Potency (Tov112D)

CC1(CO)CC[C@]2(C(=O)O[C@@H]3O[C@H](CO)[C@@H](O)[C@H](O)[C@H]3O)CC[C@]3(C)C(=CCC4[C@@]5(C)CC[C@H](O[C@@H]6O[C@H](C(=O)O)[C@@H](O)[C@H](O)[C@H]6O)C(C)(C)C5CC[C@]43C)C2C1 (stereo partly specified)
inactive: activity change, negative = cytotoxicity (SKOV3) 13% [at 11.6 µM] | activity change, negative = cytotoxicity (Tov-21-G) 6.77% [at 11.6 µM] | activity change, negative = cytotoxicity (Tov112D) 9.6% [at 11.6 µM]

CC(/C=C/[C@]1(O)[C@@]2(C)CO[C@@]1(C)C[C@@H](O)C2)=C\C(=O)O[C@@H]1O[C@H](CO)[C@@H](O)[C@H](O)[C@H]1O
inactive: Potency (SKOV3) | Potency (Tov-21-G) | Potency (Tov112D)

NS(=O)(=O)NCCNc1nonc1C(=Nc1ccc(F)c(Br)c1)NO
inactive: Potency (SKOV3) | Potency (Tov-21-G) | Potency (Tov112D)

CN1C(=O)c2ccccc2-n2c(nc3ccccc3c2=O)/C1=C/c1ccccc1
inactive: Potency (SKOV3) | Potency (Tov-21-G) | Potency (Tov112D)

CCOc1ccc(-c2ccc(Cn3c(CC(C)(C)C(=O)O)c(SC(C)(C)C)c4cc(OCc5ccc(C)cn5)ccc43)cc2)cn1
inactive: Potency (SKOV3) | Potency (Tov-21-G) | Potency (Tov112D)

CCC[C@@H]1C[C@@H](C(=O)N[C@H](C(C)Cl)[C@H]2O[C@H](SC)[C@H](O)[C@@H](O)[C@H]2O)N(C)C1 (stereo partly specified)
inactive: Potency (SKOV3) | Potency (Tov-21-G) | Potency (Tov112D)

C=C1CC2(C(=O)O)CC1CCC2C1(C)CCCC2(C)C(=O)OC(O)C21 (stereo unspecified)
inactive: Potency (SKOV3) | Potency (Tov-21-G) | Potency (Tov112D)

COc1ccc([C@H]2Cc3cccc(O)c3C(=O)O2)cc1
inactive: Potency (SKOV3) | Potency (Tov-21-G) | Potency (Tov112D)

CC(=O)OC1C(O)C(C)=C(CCC(C)CC(=O)O)C2(C)CCCC(C)(C)C12 (stereo unspecified)
inactive: Potency (SKOV3) | Potency (Tov-21-G) | Potency (Tov112D)

CC1(C)NC2N(C1=O)c1ccccc1C2(O)CC(C(=O)O)n1cnc2ccccc2c1=O (stereo unspecified)
inactive: Potency (SKOV3) | Potency (Tov-21-G) | Potency (Tov112D)

C=C1CCC2C(C)(COC3OC(COC(=O)CC(=O)O)C(O)C(O)C3O)CCCC2(C)C1CCC1=CCOC1=O (stereo unspecified)
inactive: Potency (SKOV3) | Potency (Tov-21-G) | Potency (Tov112D)

CC1OC(OC2C(O)C(C(=O)O)OC(OC3CCC4(C)C(CCC5(C)C4C=CC4=C6CC(C)(C)CC(O)C6(C)CCC45C)C3(C)C)C2OC2OCC(O)C(O)C2O)C(O)C(O)C1O (stereo unspecified)
inactive: activity change, negative = cytotoxicity (SKOV3) 1.68% [at 11.6 µM] | activity change, negative = cytotoxicity (Tov-21-G) 7.57% [at 11.6 µM] | activity change, negative = cytotoxicity (Tov112D) 16.2% [at 11.6 µM]

CCCCNC(=O)[C@@H]1Cc2ccccc2N1C(=O)[C@@H](N)CC
inactive: Potency (SKOV3) | Potency (Tov-21-G) | Potency (Tov112D)

C[C@@H]1O[C@@H](O[C@H]2[C@H](O)[C@@H](C(=O)O)O[C@@H](O[C@H]3CC[C@@]4(C)C(CC[C@]5(C)C4CC=C4C6CC(C)(C)CC[C@]6(C(=O)O)CC[C@]45C)C3(C)C)[C@@H]2O[C@@H]2O[C@H](CO)[C@@H](O)[C@H](O)[C@H]2O)[C@H](O)[C@H](O)[C@H]1O (stereo partly specified)
inactive: activity change, negative = cytotoxicity (SKOV3) -1.84% [at 11.6 µM] | activity change, negative = cytotoxicity (Tov-21-G) 0.088% [at 11.6 µM] | activity change, negative = cytotoxicity (Tov112D) 0.16% [at 11.6 µM]

Reference: PubChem BioAssay (NCATS)
